TDP1 cell CPT: growth inhibition of DT40 Tdp1-/-;hTDP1 cells with camptothecin (screen for TDP1 inhibitors) | chicken DT40 Tdp1-/-;hTDP1 cells + 20 nM CPT, ATP luminescence, 48 h | Potency, µM (top dose mostly 46.2 µM), inactives show at the top dose activity change, negative = growth inhibition, usual class: inhibitors | actives 12% (n = 420,000) | AID 686979; also: potency is read from the fitted curve at half-maximal effect; % is scaled to controls: 0 for no effect and ±100 for the full control effect; nearly all actives have a fitted effect of over 55% in size
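Cell growth measured by CellTiter-Glo luminescence after a minimum 48 h, 37 C compound exposure with 20 nM CPT in Tdp1-knockout DT40 cells stably expressing hTDP1, seeded 400/well; qHTS titration format.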
IL1B secr inh: blocks inflammasome-driven IL-1 beta release; actives 4.7% (n = 360,000); activity change, % at 57.5 µM; THP-1 LPS/ATP IL-1B secretion, AlphaLISA, 16 h; stronger effect = lower value; in the data active = activity change below about -50%; inconclusive = mostly about -30% to -49%; also: % is scaled to controls: 0 for no effect and ±100 for the full control effect
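THP-1 cells pretreated 1 hr with compounds (up to 57.5 uM final), then stimulated with LPS (250 ng/mL final) plus ATP (1.25 mM final); secreted IL-1B measured by AlphaLISA after 16 hr, decreased signal indicating inhibition.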
TDP1 block: TDP1 (human) enzyme inhibition; recombinant TDP1, AlphaScreen DNA substrate cleavage; Potency, µM (highest dose often 130 µM), without a hit: at the top dose activity change, negative = inhibition, actives largely listed as inhibitors; actives 0.28% (n = 350,000); also: potency is read from the fitted curve at half-maximal effect; % is scaled to controls: 0 for no effect and ±100 for the full control effect; nearly all actives have a fitted effect of over 40% in size
Target sequence (Q9NUW8 whole entry, looked up): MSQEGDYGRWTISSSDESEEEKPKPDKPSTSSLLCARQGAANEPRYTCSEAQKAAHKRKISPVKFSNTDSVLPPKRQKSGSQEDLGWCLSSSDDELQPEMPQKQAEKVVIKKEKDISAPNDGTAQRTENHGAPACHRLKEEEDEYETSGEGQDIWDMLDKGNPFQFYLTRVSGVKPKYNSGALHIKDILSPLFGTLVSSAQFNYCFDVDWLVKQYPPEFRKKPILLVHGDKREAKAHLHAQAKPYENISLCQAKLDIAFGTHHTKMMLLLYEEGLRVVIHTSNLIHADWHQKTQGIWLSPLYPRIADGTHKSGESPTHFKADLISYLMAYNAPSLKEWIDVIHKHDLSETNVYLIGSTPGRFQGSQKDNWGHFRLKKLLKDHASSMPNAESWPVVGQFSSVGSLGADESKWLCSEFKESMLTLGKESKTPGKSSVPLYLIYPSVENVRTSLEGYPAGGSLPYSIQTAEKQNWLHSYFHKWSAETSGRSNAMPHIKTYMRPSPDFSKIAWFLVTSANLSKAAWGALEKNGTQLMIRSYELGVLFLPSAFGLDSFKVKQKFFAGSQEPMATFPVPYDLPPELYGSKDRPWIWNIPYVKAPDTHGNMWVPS
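Steps: enzyme plus compound, 15 min RT; add biotin/phosphotyrosine-FITC oligonucleotide (15 nM final), react 5 min; add donor/acceptor beads (10 ug/ml final), 10 min; read AlphaScreen. Tdp1 at 1 nM final.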
HepG2 viability: HepG2 cytotoxicity, counter-screen for TGF-b inhibitors; HepG2 CAGA-GFP viability, ATP luminescence, 18 h; Potency, µM (doses to about 46.1 µM), for inactives: at the highest dose activity change, negative = cytotoxicity, usual class: cytotoxic; actives 0.76% (n = 410,000); also: potency is read from the fitted curve at half-maximal effect
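CellTiter-Glo luminescence gave cytotoxicity after 18 hours at 37 degrees C. The cells were HepG2 CAGA-GFP in 1% FBS DMEM, stimulated with 500 pg/mL TGF-beta after compound addition. %Activity was normalised to no-cell wells (complete cell-killing) and DMSO (no toxicity), and curves were fitted and classified.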
TGFb inhibitor: inhibitors of TGF-b signaling; HepG2 CAGA-GFP TGF-b/SMAD3 reporter, GFP fluorescence, 18 h; TGF-beta stimulated, 500 pg/mL final; Potency, µM (series often up to 46.1 µM), without a hit: top-dose activity, negative = inhibition, hits mostly inhibitors; actives 1.2% (n = 410,000); also: potency is read from the fitted curve at half-maximal effect; % is scaled to controls: 0 for no effect and ±100 for the full control effect; nearly all actives have a fitted effect of over 65% in size
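First, reporter cells (HEPG2 CAGA-GFP) rested 2 h at 37 degrees C. Next, compounds were pinned in and TGF-beta added to 500 pg/mL final. After 18 h, GFP was imaged per cell and summed per well.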
DT40 TDP1 no CPT: qHTS for Inhibitors of human tyrosyl-DNA phosphodiesterase 1 (TDP1): qHTS in cells in absence of CPT | DT40 Tdp1-/- hTDP1 cells, no CPT, ATP luminescence, 48 h | Potency, µM (top dose mostly 46.2 µM), for the others: at the highest dose activity change, negative = growth inhibition, most hits filed as inhibitors | actives 15% (n = 420,000) | AID 686978, 2013; also: potency is read from the fitted curve at half-maximal effect; % is scaled to controls: 0 for no effect and ±100 for the full control effect; nearly all actives have a fitted effect of over 55% in size
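Compound effects on proliferation are scored in DT40 Tdp1-/-;hTDP1 cells in the absence of CPT. ATP levels (CellTiter-Glo luminescence) are recorded after a ≥48 hr, 37 °C incubation.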
Active calls of the source: *; u = inconclusive; x = not tested or not shown; [ ] = another dose, or the depositor's remark. In the library only some 18% were active in any assay of this set; here they are far more common. Unless noted, calls follow the shape of the dose curve; as a rule, active = well fitted curve in the direction sought with a large enough effect; inconclusive = small, poorly fitted or top-dose-only effect, or another doubt; inactive = no such curve, though single readings can be large; an effect the other way counts as inactive or inconclusive.

SMILES	TDP1 cell CPT	IL1B secr inh	TDP1 block	HepG2 viability	TGFb inhibitor	DT40 TDP1 no CPT
CC(CCc1ccccc1)NC(=O)CNC(=O)N1CC(=O)Nc2ccccc21 (stereo unspecified)	-2%	-4	1%	-11%	u	8%
O=C(CNC(=O)c1ccc2c(c1)OCO2)N/N=C/c1cc(Br)ccc1O	8.2µM*	115	-5%	-5%	-1%	8.2µM*
Cc1ccc(C(=O)N[C@H](C(=O)OCc2nnc(-c3ccccc3)o2)C(C)C)cc1	-32%	19	3%	-36%	-18%	-19%
O=C(CNC(=O)c1ccccc1Br)N/N=C/c1ccccc1O	u	132	7%	-35%	u	23µM*
Cc1cccc(OCCCN2C(=O)C(=O)c3cc(C)ccc32)c1	1.6µM*	4	10%	-10%	u	0.92µM*
COc1ccc(NC(=O)CCCCCn2nnc3ccccc3c2=O)cc1OC	-20%	0	x	-2%	0%	-29%
CC(=O)N1CCCc2cc(S(=O)(=O)N3CCC(C(=O)NCc4cccc(C)c4)CC3)ccc21	-57%	x	4%	-5%	-24%	u
COc1cc(-c2cc(OC)c(O)c(OC)c2)cc(OC)c1O	16µM*	-24	x	1%	-6%	9.2µM*
Cn1c(=O)c2c3c(sc2n2c(SCC(N)=O)nnc12)CC(C(C)(C)C)CC3 (stereo unspecified)	23µM*	-1	4%	13µM*	1%	u
CCCCCCc1cc2cc(S(=O)(=O)c3ccc(F)cc3)c(=O)oc2cc1O	21µM*	-1	0%	-43%	-15%	u
CC(C)N(Cc1nccn1C)C(=O)c1ccc2oc(CCCc3ccccc3)nc2c1	18µM*	0	10%	-28%	-26%	23µM*
COc1cccc(/C=N/NC(=O)Cn2nc(C)c([N+](=O)[O-])c2C)c1O	5.8µM*	53	3%	-33%	-6%	5.8µM*
COc1ccc(-c2noc(CSc3nnc(C)n3-c3ccc(OC)cc3)n2)cc1	-19%	x	-1%	-25%	u	u
COc1cccc(CNC(=O)Cn2c(=O)cc(C)c3c(C)nn(C)c32)c1OC	23µM*	x	-1%	-25%	u	18µM*
COc1cc(NC(=O)C(C)Oc2ccccc2)c(OC)cc1NC(=O)c1ccccc1 (stereo unspecified)	21µM*	-17	6%	-38%	-28%	u
COc1cccc(CNC(=O)C2CCCN(S(=O)(=O)c3ccc4c(c3)C(C)(C)C(=O)N4C)C2)c1 (stereo unspecified)	15µM*	-3	x	3%	0%	u
Cc1nc2ccccc2nc1N/N=C/c1ccc(O)cc1	-3%	5	3%	-16%	-6%	0%
Cc1cc(Cl)ccc1OCC(=O)OCC(=O)N(CC(C)C)c1c(N)n(Cc2ccccc2)c(=O)[nH]c1=O	-27%	-28	-7%	-33%	-26%	-15%
CCOC(=O)c1c(S(=O)(=O)N2CCN(c3cc(Cl)ccc3C)CC2)c(C)n(C)c1C	u	x	7%	-68%	-16%	21µM*
CCN1C(C)=C(C)S/C1=C1\SC(=S)N(N)C1=O	6%	5	5%	-19%	-14%	-11%
Cc1ccc(S(=O)(=O)N2[C@@H](c3ccc(C(C)(C)C)cc3)C(C(=O)O)=CC[C@H]2c2ccc(C(C)C)cc2)cc1	u	-7	-19%	-88%	u	u
Cc1cc(OCC(=O)NC2CCN(Cc3ccccc3)CC2)c2c(C)cc(=O)oc2c1	u	-14	4%	4%	-2%	u
CCOc1ccc(NC(=O)CSc2nc3ccccc3nc2N2CCCC2)cc1	u	-12	x	-6%	-5%	16µM*
COc1ccc(C(=O)Cn2nc(CNc3ccc(Br)cc3)[n+]3c2CCCCC3)cc1	3.7µM*	-80*	0%	3%	-3%	2.6µM*
Cc1ccc(-c2cn(-c3ccccc3)c(SCC(N)=O)n2)cc1C	-19%	-13	-1%	-23%	u	-24%
SMILES	TDP1 cell CPT	IL1B secr inh	TDP1 block	HepG2 viability	TGFb inhibitor	DT40 TDP1 no CPT
Cc1ccc(C(=O)n2c(-c3ccccc3)cnc2SCC(=O)Nc2ccccc2)cc1	-7%	-11	5%	1%	-14%	u
COc1cc2ccccc2cc1C(=O)N1CCN(c2nc3c(F)cc(F)cc3s2)CC1	21µM*	x	3%	-22%	7.1µM*	8.2µM*
COc1ccccc1C(=O)N1CC(=O)Nc2ccc(F)cc2C1c1ccccc1 (stereo unspecified)	14%	0	x	-24%	-9%	u
O=C(Nc1ccc(S(=O)(=O)Nc2ncccn2)cc1)c1ccc(Br)o1	-15%	14	5%	-10%	-20%	-1%
COc1ccc(-c2ccc(NS(=O)(=O)c3ccccc3)cc2)nn1	u	x	-3%	-18%	-9%	15µM*
COc1cc([N+](=O)[O-])ccc1NC(=O)CN1C(=O)NC2(CCCCC2C)C1=O (stereo unspecified)	-12%	0	x	-4%	2%	21%
O=C(Nc1cccc(C(F)(F)F)c1)C(SCCO)c1ccccc1 (stereo unspecified)	12%	14	-3%	-4%	-15%	u
COc1ccc(NC(=O)CSc2nc(O)cc(=O)n2-c2ccc(OC)cc2)cc1	6%	5	5%	-23%	2%	-9%
COc1ccc2c(C)c(CC(=O)NCc3ccc(C)cc3)c(=O)oc2c1OC	0%	x	2%	4%	32%	-23%
O=C(NCc1ccc(F)cc1)c1cc2n(n1)CCCN(Cc1ccc(F)cc1)C2=O	u	x	0%	-16%	u	u
CCc1ccc(CN(C)CC(=O)Nc2ccc3c(c2)CCC3)cc1	u	19	-6%	-14%	-6%	u
O=C1/C(=C/c2ccccn2)COc2ccccc21	2.1µM*	9	7%	-17%	-6%	4.6µM*
Cc1c(NC(=O)C(C)OC(=O)c2cccnc2Cl)c(=O)n(-c2ccccc2)n1C (stereo unspecified)	-8%	12	0%	6%	-1%	21%
COc1cccc(-c2cn3nc4c(nc3n2)CCCC4)c1	-35%	-13	2%	-71%	-7%	16µM*

Source: PubChem
